Experimental findings from the OligoGym collection are described below.
Also: reference of the scale not given here.

The target of one assay is EMD. In words: pooled miR-30 sensor sort-seq; sequence = guide strand. As to conditions: shRNA.
AAAGCCTACGAGTTGATCCTAC: the sensor-assay potency score (higher = more potent) was -0.00514.

In the case of TCGTACTCGAAGATCTTCTTCT, the sensor-assay potency score (higher = more potent) turned out to be 0.284. Consider ATCTTCTTCTCGTAAAGCCTAC, for which the sensor-assay potency score (higher = more potent) is -1.02. For the sequence TAATAGGACAGGTCCAGGGAGC, the sensor-assay potency score (higher = more potent) was -1.25.

Another assay concerns the target EMILIN2. Described as above. The settings on record: shRNA.
Take TAGGTCTGAAGTTCACTCGATA: the sensor-assay potency score (higher = more potent) was -0.326.

As for TTCCATTACATACAAACCGAAT, the sensor-assay potency score (higher = more potent) is -1.63.

For the sequence TTTATTGACACTCCCTGTCTTT, the sensor-assay potency score (higher = more potent) is -0.458. On the same count and under the same terms, the figure for TAGAGTTTTTACAACTATCTAT is -0.151; for TTGACCAATGTCACCATTCTTT it is -0.477. Regarding TATTCCAGGAACTCTCTCCTGT, the sensor-assay potency score (higher = more potent) worked out at 0.252.
